Values joined by “and” are separate entries in the source; they are usually repeats but may differ in a detail not shown here. Equal entries are not always repeated. Among all 290,000 compounds or so, about 27,000 (9.3%) were called active. Cut-off read from the data, not from the text of the source: active = inhibition mostly above about 28% (no sharp cut-off); inactive = mostly below about 43%. Shown is part of a subset that was picked to be rich in actives.

The term inhibition denotes the change of the read-out against control, counted positive when it falls.

The assay can be described thus: A qHTS for Small Molecule Inhibitors of Shiga Toxin. Note: 0% is about no effect. The settings on record: Vero cells, Shiga toxin protein synthesis inhibition reporter; at 38.7 µM, stronger effect = higher value. A general note: Quantitative high-throughput screening tests each substance at several concentrations.
In the case of `CCCCN(CC)CCNC(=O)CCNC(=O)Cn1ccc2ccccc2c1=O`, the inhibition is -4.87% (inactive).
Then `CCOC(=O)c1c(NC(=O)C2CCN(S(=O)(=O)c3ccc(Cl)cc3)CC2)sc2c1CCCC2`, with 45.1% (active).
Regarding `Cc1ccc(S(=O)(=O)NC2CCCCCC2)cc1C(N)=O`, the inhibition was -3.95% (inactive).
Then `Cc1ccc(/C=C2/SC(=S)N(CCC(=O)NCCCN3CCOCC3)C2=O)cc1`, with 21.5% (inactive).
In the case of `CCN1C(=NCCc2cccnc2)N[C@@H](c2ccccc2)[C@H](C(=O)OC)[C@H]1C` it was 12.2% (inactive) and -9.8% (inactive).
Then `COc1ccccc1-n1ccnc1SCC(=O)NC(C)(C)C`, with 18.7% (inactive); and `COc1ccc(C(C(=O)NCC2CCCO2)N(C(=O)Cn2nnc3ccccc32)c2ccc(NC(C)=O)cc2)cc1OC` (centres undefined), with -9.93% (inactive).
Turning to `COc1ccc(-c2nnc(SCC(=O)c3cccs3)o2)c(OC)c1`, the inhibition is 150% (active).
For `Cc1ccc(CN2CCC(n3nccc3NC(=O)CCCc3ccccc3)CC2)o1`, the inhibition is 21.2% (inactive).
Then `Cc1ccc(Cl)cc1NC(=O)c1ccccn1`, with 31.5% (active); and `Cc1ccccc1CSCC(=O)NC(=O)NC(C)(C)C`, with 11% (inactive); and `CCOC(=O)C1CCCN(S(=O)(=O)c2ccc3c(c2)C(C)(C)C(=O)N3C)C1` (centres undefined), with -10.9% (inactive).
Then `COc1cc(SC)ccc1C(=O)NCCOc1ccccc1Cl`, with 72.6% (active).
In the case of `CCOc1ccc(/C=N/Nc2nncc(-c3ccccc3)n2)cc1OC` it was 8.48% (inactive); in that of `COCCNc1nc(-n2nc(C)cc2C)nc2sc3c(c12)CCCC3`, 51.2% (active); in that of `CCOc1ccc(C(=O)Nc2cc(OC)ccc2OC)cc1`, 25.5% (inactive).
Turning to `CCn1ccnc1CN(C)C(=O)c1cc(COc2ccc(-n3cncn3)cc2)on1`, the inhibition is 13.3% (inactive).
In the case of `Cc1ccnc(Nc2nc3ccccc3s2)n1` it was 76.8% (active).
Then `c1cncc(-c2nnc3n2C2(CCCCC2)Cc2ccccc2-3)c1`, with -14.6% (inactive); and `CCN1CCN(C(=O)C2CCN(S(=O)(=O)c3cc(Cl)ccc3Cl)CC2)CC1`, with -5.92% (inactive).
In the case of `O=C(NCCOc1ccccc1)c1ccccc1` it was 42.2% (inactive); in that of `CCOC(=O)CSc1nc(N2CCOCC2)c2c(c1C#N)CC(C(C)C)OC2` (centres undefined), -7.43% (inactive); in that of `Cc1nc(-c2ccc([N+](=O)[O-])cc2)c(-c2ccccc2)o1`, -2.19% (inactive).
Turning to `O=C(/C(=C/c1cccc(Cl)c1)c1nc2ccccc2[nH]1)c1ccccc1`, the inhibition is 37.9% (inactive).
Take `COc1cccc(N(CC(=O)NC2CCCC2)C(=O)CCCC(=O)Nc2ccccn2)c1`: the inhibition was -5.09% (inactive).
`CN(C)S(=O)(=O)c1cccc(C(=O)OCC(=O)N2CCCC2=O)c1`: the inhibition was -2.45% (inactive).
In the case of `COc1ccc(NC(=O)CCCC2CCCCC2)c(OC)c1` it was 72.3% (active).
`COc1ccc(CCNS(=O)(=O)c2cccc3cccnc23)cc1OC`: the inhibition is 18.1% (inactive).
As to `CCN1C(=O)/C(=C2/Sc3ccccc3N2CCCS(=O)(=O)O)SC1=S`, the inhibition is 13.4% (inactive) and -2.41% (inactive).
Then `CCOC(=O)c1[nH]c2c(c1C)C(=O)CC(c1ccc(N(C)C)cc1)C2` (centres undefined), with 2.86% (active).
`CCOc1ccccc1-c1nc(CN2CCC(C(=O)N3CCOCC3)CC2)c(C)o1`: the inhibition was -7.77% (inactive).
Then `NC(=O)Cn1c(=O)oc2ccccc21`, with 18.3% (inactive).
Then `Cc1ccc(-n2ncc3c2CC(C)(C)CC3NC(=O)Cc2c(C)noc2C)cc1` (centres undefined), with -6.91% (inactive); and `O=C(NC1CCN(S(=O)(=O)c2ccc(F)cc2)CC1)c1ccccc1`, with -7.58% (inactive).
Then `CNC(=O)COC(=O)c1cc(-c2ccc(OC)cc2)nc2ccccc12`, with 54.5% (active); and `CCOc1ccc(OCC)c(-c2c(=O)n(OCc3ccc(Cl)cc3)c3ccccc3[n+]2[O-])c1`, with 10.2% (inactive).
As to `O=C(C1CCCN(S(=O)(=O)c2ccccc2)C1)N1CCN(c2ccc(F)cc2)CC1` (centres undefined), the inhibition is -6.64% (inactive).
Then `O=C(Oc1ccc(C(=S)N2CCOCC2)cc1)c1ccc(F)cc1`, with -4.36% (inactive); and `CC(NC(=O)C1CCCN(S(=O)(=O)c2ccc(-n3cnnn3)cc2)C1)c1ccc(F)cc1` (centres undefined), with -5.87% (inactive); and `Cc1ccc(OCC(=O)Nc2ccc(N3CCN(C(=O)c4ccco4)CC3)cc2)c(C)c1`, with -6.09% (inactive).
In the case of `CCOC(=O)/C(C#N)=C/c1ccc(N2CCCCC2)cc1` it was 111% (active); in that of `Cc1cc(C)n(S(=O)(=O)c2cccc([N+](=O)[O-])c2)n1`, -4.69% (inactive).
Then `COc1cccc(NC(=S)NCc2ccccn2)c1`, with 60.7% (active); and `COCCNc1cc(-c2ccccc2)nc2cc(-c3cccc(F)c3)nn12`, with 13.9% (inactive); and `COc1ccc(OC)c(C(=O)c2ccc(C(=O)O)cc2)c1`, with 29.1% (inactive).
On to `COc1ccc(C(=O)N/N=c2\oc3ccccc3cc2C(N)=O)cc1`, for which the inhibition was 55.8% (inactive).
Then `CCOc1ccc(NC(=O)Nc2ccc(N(C)C(C)=O)cc2)cc1`, with 73.9% (active).
Then `O=C(c1cccnc1)N1CCN(S(=O)(=O)c2cccs2)CC1`, with -10.5% (inactive); and `O=C(Nc1ccncc1)Nc1ccc(F)cc1`, with 30.2% (inactive).
As for `O=C(Nc1ccc(Sc2ccc(Br)cc2)cc1)c1ccco1`, the inhibition was 60.3% (active).
In the case of `Cc1ccc(NC(=O)c2ccccn2)cc1S(=O)(=O)N1CCOCC1` it was 28% (inactive).
In the case of `CC1CN(C(=S)Nc2cccc(F)c2)CC(C)O1` (centres undefined) it was -2.89% (inactive); in that of `CC1(c2ccc3ccccc3c2)NC(=O)NC1=O` (centres undefined), 9.07% (inactive); in that of `CC(=O)Oc1ccc(N(C(C)=O)S(=O)(=O)c2ccc3ccccc3c2)cc1Br`, 33.2% (inactive).
Then `O=C(NNC(=O)c1cccnc1)Nc1ccccc1`, with 2.5% (inactive).
Take `C=CCN1CCN(C(=O)CCCc2ccccc2)CC1`: the inhibition was 9.38% (inactive).
`CC(CC(=O)N1CCN(c2ccccc2)CC1)S(=O)(=O)c1ccc2c(c1)NC(=O)CS2` (centres undefined): the inhibition was 1.51% (inactive).
Then `Oc1c(Cl)cc(Cl)cc1/C=N/c1ncn[nH]1`, with -2.31% (inactive).
Then `CC(C)CNC(=O)CC(NCC(C)C)C(=O)O` (centres undefined), with -15% (inactive).
On to `Cc1nnc(NC(=O)CCCOc2ccccc2)s1`, for which the inhibition is -8.1% (inactive).
Then `O=C(/C=C/c1ccc(Cl)cc1)Nc1ccc(S(=O)(=O)Nc2ncccn2)cc1`, with 17% (inactive); and `Cc1ccn2c(=O)c(C(=O)NCCC3=CCCCC3)c(O)nc2c1`, with 0.166% (inactive).
In the case of `CC(=O)Nc1ccc(S(=O)(=O)N(C)c2nc3ccccc3nc2Cl)cc1` it was 21.4% (inactive); in that of `COc1ccc(C)cc1Nc1nc(-c2c(C)[nH]c3ccccc23)cs1`, -3.8% (inactive).
Then `CCCC(=O)Nc1ccc(C(=O)N/N=C/c2ccc[nH]2)cc1`, with 13% (inactive).
Consider `COc1ccc(COC(=O)c2ccc(Cl)c(S(=O)(=O)N3CCOCC3)c2)cc1F`, for which the inhibition is -8.8% (inactive).
In the case of `Oc1ccc2ccccc2c1N=Nc1nccs1` it was 13.9% (inactive); in that of `CN(C)/C=C(\C=[N+](C)C)c1[nH]ncc1[N+](=O)[O-]`, -4.31% (inactive); in that of `COc1ccccc1N1CCN(c2ccc([N+](=O)[O-])nc2)CC1`, 34.5% (inactive).
Then `O=C(NC(=S)Nc1ccccc1C(=O)O)c1ccc(-c2ccc(Br)cc2)o1`, with 125% (active).
Take `COc1ccc(-n2nc3c(N4CCC(C(=O)NCc5ccccc5)CC4)nnc(C)c3c2C)cc1`: the inhibition is -7% (inactive).
Turning to `CCOC(=O)CCCN1CC(O)=C(c2nc3ccccc3s2)C1=N`, the inhibition is 21.6% (inactive).
With `CO/N=C(\N)c1ccc([N+](=O)[O-])cc1`, the inhibition was -2.22% (inactive).
Take `Cc1nc2ccc(NC(=O)C(F)(F)F)cc2o1`: the inhibition is -11.6% (inactive).
In the case of `O=C(N/N=C/c1cccc([N+](=O)[O-])c1)c1ccncc1` it was 22.3% (inactive); in that of `Cc1cnc(NC(=O)CSc2nnc(-c3ccccc3)n2Cc2ccccc2)s1`, -7.47% (inactive).
Then `COc1ccc(C(=O)/C=C/c2cccnc2)c(OC)c1`, with 0.985% (inactive); and `CC1(C)Cc2c(cnn2-c2cccc(F)c2)C(NC(=O)c2cc[n+]([O-])cc2)C1` (centres undefined), with -5.88% (inactive).
In the case of `Cc1c(C(=O)N/N=C/c2ccccc2)[nH]c2c([N+](=O)[O-])cccc12` it was -9.32% (inactive).
Take `CCOC(=O)c1ccccc1NC(=O)CC1Nc2ccccc2NC1=O` (centres undefined): the inhibition is -1.95% (inactive).
Then `COc1ccc(CC(=O)Nc2nc(-c3ccc(F)c(F)c3)cs2)cc1OC`, with -2.51% (inactive); and `Cc1cc(/C=N/NC(=O)c2cccnc2)c(C)n1CC(C)C`, with 80.1% (active); and `CCCC(C)c1nnc(NC(=O)C2CC(=O)N(c3ccc(OCC)cc3)C2)s1` (centres undefined), with -3.18% (inactive).
In the case of `Cc1cc2c(=O)n(CC(=O)NCC(=O)Nc3ccc(C(C)C)cc3)cnc2s1` it was -9.56% (inactive); in that of `O=C(CN1CCN(CC(=O)Nc2ccc3c(c2)OCO3)CC1)Nc1ccc(F)cc1`, -14.4% (inactive); in that of `CN1C(=O)C2(OCCCO2)c2cc(Cl)ccc21`, -14.7% (inactive).
In the case of `CCOc1ccc(N/C=C/C(=O)c2ccccc2)cc1` it was 69.8% (active).
Regarding `COc1ccc(S(=O)(=O)n2nc(C)c(S(=O)(=O)N3CCOCC3)c2C)cc1`, the inhibition is 13.2% (inactive).
As to `COc1ccc(OC)c(C(C)NC(=S)Nc2ccc(S(=O)(=O)Nc3ncccn3)cc2)c1` (centres undefined), the inhibition was -14% (inactive).
Regarding `O=C(NCc1ccccn1)c1ccc2nc(-c3ccco3)c(-c3ccco3)nc2c1`, the inhibition was 5.29% (inactive).
In the case of `Cc1cc(C)c(OCC(=O)N(Cc2cccs2)C2CCS(=O)(=O)C2)c(C)c1` (centres undefined) it was 12.7% (inactive); in that of `COc1ccc(NC(=O)c2ccc(OC)cc2)cc1`, 105% (active).
Then `O=C(NCc1ccncc1)C(=O)NCC1OCCN1S(=O)(=O)c1ccc(Br)cc1` (centres undefined), with -17% (inactive); and `Oc1ccc(CN2CCN(c3ncccn3)CC2)cc1`, with -3.72% (inactive).

The values above are taken from PubChem BioAssay AID2315 (National Center for Advancing Translational Sciences (NCATS), 2010).
